Results filed as inconclusive are left out. A call without a number means that no potency is given here. The source made the active and inactive calls. The call rests on the fitted dose curve; in most records, active means well fitted curve in the direction sought with a large enough effect; inconclusive means small, poorly fitted or top-dose-only effect, or another doubt; inactive means no such curve, though single readings can be large; an effect the other way counts as inactive or inconclusive.
Assay: qHTS of pediatric cancer cell lines to identify multiple opportunities for drug repurposing: Primary screen for NB-EBc1 cells (AID 1347095)
Conditions: NB-EBc1 neuroblastoma viability, CellTiter-Glo luminescence, 48 h; series mostly up to 46 µM
In short: (§1)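 Quantitative HTS format: each compound titrated (MIPE 11 points from 0.78 nM, NPC 8 points from 0.59 nM) onto cells plated 5 hours earlier. After 48 h at 37 degrees C, CellTiter-Glo luminescence was recorded.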

Structure (SMILES)	Potency	activity change, negative = cytotoxic
CCCN(CCC)C(=O)C(CCC(=O)O)NC(=O)c1ccccc1 (stereo unspecified)	inactive	–
CCCOc1ccccc1-c1nc2n[nH]nc2c(=O)[nH]1	inactive	–
O=C1CC2(CCCC2)CC(=O)N1CCCCN1CCN(c2ncccn2)CC1	inactive	–
NC(Cc1ccc(Cl)cc1)C(=O)O (stereo unspecified)	–	23.4% [at 0.597 µM] (inactive)
CC[N+](C)(C)c1cccc(O)c1	inactive	–
CCc1c(C)[nH]c2c1C(=O)C(CN1CCOCC1)CC2 (stereo unspecified)	inactive	–
CC1=NS(=O)(=O)c2cc(Cl)ccc2N1	inactive	–
C[N+](C)(C)CCOC(N)=O	inactive	–
c1ccc2c(c1)CCCC2C1=NCCN1 (stereo unspecified)	inactive	–
CN(C)C(=O)Oc1cccc([N+](C)(C)C)c1	inactive	–
CCN(CC)CC(=O)Nc1c(C)cccc1C	inactive	–
COc1ccc(CN(CCN(C)C)c2ccccn2)cc1	inactive	–
CCO/C([O-])=N/c1c[n+](N2CCOCC2)no1	inactive	–
CN1C(=O)CC[C@H]1c1cccnc1	inactive	–
Brc1c(NC2=NCCN2)ccc2nccnc12	inactive	–
NC/C=C/C(=O)O	inactive	–

Assay: qHTS of pediatric cancer cell lines to identify multiple opportunities for drug repurposing: Primary screen for U-2 OS cells (AID 1347096); further: nearly all actives have a fitted effect of over 50% in size
Conditions: U-2 OS viability, CellTiter-Glo luminescence, 48 h; series mostly up to 46 µM
In short: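 Cells (500-1,000/well) in growth media were settled 5 h at 37 degrees C, then given compounds for 48 h. Viability was read as CellTiter-Glo luminescence. Primary runs used MIPE at 11 points (0.78 nM-46 µM) and NPC at 8 points (0.59 nM-46 µM); follow-ups used 11 points.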

Structure (SMILES)	Potency	activity change, negative = cytotoxic
C[N+](C)(C)CCOC(=O)CCC(=O)OCC[N+](C)(C)C	inactive	–
C[C@]12C=CC(=O)C=C1CC[C@H]1[C@@H]3C[C@@H](O)[C@](O)(C(=O)CO)[C@@]3(C)C[C@H](O)[C@@]12F	inactive	–
CC(=O)OCC1=C(C(=O)O)N2C(=O)[C@@H](NC(=O)Cc3cccs3)[C@H]2SC1	inactive	–
CC(C)NNC(=O)c1ccncc1	inactive	–
CCN(CC)CCNC(=O)c1cc(S(C)(=O)=O)ccc1OC	inactive	–
O=C(O)CN(CCOCCOCCN(CC(=O)O)CC(=O)O)CC(=O)O	–	10.9% [at 0.597 µM] (inactive)
Cc1cccc(C)c1NC(=O)C(C)N (stereo unspecified)	inactive	–
CSc1ccc(C(=O)c2[nH]c(=O)[nH]c2C)cc1	inactive	–
C[N+](C)(C)CCCCCCCCCC[N+](C)(C)C	inactive	–
Cc1nnc(SCC2=C(C(=O)O)N3C(=O)[C@@H](NC(=O)Cn4cnnn4)[C@H]3SC2)s1	inactive	–
NC(=O)N1c2ccccc2C=Cc2ccccc21	inactive	–
CC(C(=O)O)c1ccc(CC2CCCC2=O)cc1 (stereo unspecified)	inactive	–
CCn1ccnc1CC1COc2ccccc2O1 (stereo unspecified)	inactive	–
COc1ccc([C@@H]2Sc3ccccc3N(CCN(C)C)C(=O)[C@@H]2OC(C)=O)cc1	inactive	–
c1cnc(N2CCN(Cc3ccc4c(c3)OCO4)CC2)nc1	inactive	–
CN1CCN(CC(=O)N2c3ccccc3C(=O)Nc3cccnc32)CC1	–	4.1% [at 4.84 µM] (inactive)
CN(C)CCOC(=O)COc1ccc(Cl)cc1	inactive	–
Cc1ccc(=O)n(-c2ccccc2)c1	inactive	–

Structure (SMILES)	Potency	activity change, negative = cytotoxic
CN/C(=C\[N+](=O)[O-])NCCSCc1ccc(CN(C)C)o1	inactive	–
CCCN(CCC)C(=O)C(CCC(=O)O)NC(=O)c1ccccc1 (stereo unspecified)	inactive	–
CCCOc1ccccc1-c1nc2n[nH]nc2c(=O)[nH]1	inactive	–
O=C1CC2(CCCC2)CC(=O)N1CCCCN1CCN(c2ncccn2)CC1	inactive	–
NC(Cc1ccc(Cl)cc1)C(=O)O (stereo unspecified)	–	18.1% [at 0.597 µM] (inactive)
CC[N+](C)(C)c1cccc(O)c1	inactive	–
CCc1c(C)[nH]c2c1C(=O)C(CN1CCOCC1)CC2 (stereo unspecified)	inactive	–
CC1=NS(=O)(=O)c2cc(Cl)ccc2N1	inactive	–
C[N+](C)(C)CCOC(N)=O	inactive	–
c1ccc2c(c1)CCCC2C1=NCCN1 (stereo unspecified)	inactive	–
CN(C)C(=O)Oc1cccc([N+](C)(C)C)c1	inactive	–
CCN(CC)CC(=O)Nc1c(C)cccc1C	inactive	–
COc1ccc(CN(CCN(C)C)c2ccccn2)cc1	inactive	–
CCO/C([O-])=N/c1c[n+](N2CCOCC2)no1	inactive	–
CN1C(=O)CC[C@H]1c1cccnc1	inactive	–
Brc1c(NC2=NCCN2)ccc2nccnc12	inactive	–
NC/C=C/C(=O)O	inactive	–

Assay: qHTS of pediatric cancer cell lines to identify multiple opportunities for drug repurposing: Primary screen for Saos-2 cells (AID 1347097); further: nearly all actives have a fitted effect of over 40% in size
Conditions: Saos-2 viability, CellTiter-Glo ATP luminescence, 48 h; series mostly up to 46 µM
In short: as §1

Structure (SMILES)	Potency	activity change, negative = cytotoxic
C[N+](C)(C)CCOC(=O)CCC(=O)OCC[N+](C)(C)C	inactive	–
C[C@]12C=CC(=O)C=C1CC[C@H]1[C@@H]3C[C@@H](O)[C@](O)(C(=O)CO)[C@@]3(C)C[C@H](O)[C@@]12F	inactive	–
CC(=O)OCC1=C(C(=O)O)N2C(=O)[C@@H](NC(=O)Cc3cccs3)[C@H]2SC1	inactive	–
CC(C)NNC(=O)c1ccncc1	inactive	–
CCN(CC)CCNC(=O)c1cc(S(C)(=O)=O)ccc1OC	inactive	–
O=C(O)CN(CCOCCOCCN(CC(=O)O)CC(=O)O)CC(=O)O	–	-2.21% [at 0.597 µM] (inactive)
Cc1cccc(C)c1NC(=O)C(C)N (stereo unspecified)	inactive	–
CSc1ccc(C(=O)c2[nH]c(=O)[nH]c2C)cc1	inactive	–
C[N+](C)(C)CCCCCCCCCC[N+](C)(C)C	inactive	–
Cc1nnc(SCC2=C(C(=O)O)N3C(=O)[C@@H](NC(=O)Cn4cnnn4)[C@H]3SC2)s1	inactive	–
NC(=O)N1c2ccccc2C=Cc2ccccc21	inactive	–
CC(C(=O)O)c1ccc(CC2CCCC2=O)cc1 (stereo unspecified)	inactive	–
CCn1ccnc1CC1COc2ccccc2O1 (stereo unspecified)	inactive	–
COc1ccc([C@@H]2Sc3ccccc3N(CCN(C)C)C(=O)[C@@H]2OC(C)=O)cc1	inactive	–
c1cnc(N2CCN(Cc3ccc4c(c3)OCO4)CC2)nc1	inactive	–
CN1CCN(CC(=O)N2c3ccccc3C(=O)Nc3cccnc32)CC1	–	-2.29% [at 4.84 µM] (inactive)
CN(C)CCOC(=O)COc1ccc(Cl)cc1	inactive	–
Cc1ccc(=O)n(-c2ccccc2)c1	inactive	–

Structure (SMILES)	Potency	activity change, negative = cytotoxic
CN/C(=C\[N+](=O)[O-])NCCSCc1ccc(CN(C)C)o1	inactive	–
CCCN(CCC)C(=O)C(CCC(=O)O)NC(=O)c1ccccc1 (stereo unspecified)	inactive	–
CCCOc1ccccc1-c1nc2n[nH]nc2c(=O)[nH]1	inactive	–
O=C1CC2(CCCC2)CC(=O)N1CCCCN1CCN(c2ncccn2)CC1	inactive	–
NC(Cc1ccc(Cl)cc1)C(=O)O (stereo unspecified)	–	1.27% [at 0.597 µM] (inactive)
CC[N+](C)(C)c1cccc(O)c1	inactive	–
CCc1c(C)[nH]c2c1C(=O)C(CN1CCOCC1)CC2 (stereo unspecified)	inactive	–
CC1=NS(=O)(=O)c2cc(Cl)ccc2N1	inactive	–
C[N+](C)(C)CCOC(N)=O	inactive	–
c1ccc2c(c1)CCCC2C1=NCCN1 (stereo unspecified)	inactive	–
CN(C)C(=O)Oc1cccc([N+](C)(C)C)c1	inactive	–
CCN(CC)CC(=O)Nc1c(C)cccc1C	inactive	–
COc1ccc(CN(CCN(C)C)c2ccccn2)cc1	inactive	–
CCO/C([O-])=N/c1c[n+](N2CCOCC2)no1	inactive	–
CN1C(=O)CC[C@H]1c1cccnc1	inactive	–
Brc1c(NC2=NCCN2)ccc2nccnc12	inactive	–
NC/C=C/C(=O)O	inactive	–

— PubChem BioAssay (NCATS)
